Bioassay records as filed in PubChem BioAssay.
Compounds with a hit are over-represented: about 27% of the library has one in this group of screens.
CYP2C9 inh = blocks human cytochrome P450 2C9 | CYP2C9 Supersomes, luciferin-H conversion, luminescence | inhibition, % at 5 µM | actives 20% (n = 96,000) | AID 777;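 active = blocking of liver enzyme CYP2C9 beyond about 50% at 5 µM, limit read from the data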
CYP2C19 inh = blocks human cytochrome P450 2C19. P33261. actives 21% (n = 96,000). CYP2C19 Supersomes, luciferin-H EGE luminescence, 30 min. inhibition, % at 5 µM;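 active = CYP2C19 inhibition above a set limit at 5 µM in the primary screen, cut at about 50% in these data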;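 note: plate controls were negative control wells for no effect and 2.5 mM tranylcypromine positive control for full effect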
Target sequence (P33261 whole entry, looked up): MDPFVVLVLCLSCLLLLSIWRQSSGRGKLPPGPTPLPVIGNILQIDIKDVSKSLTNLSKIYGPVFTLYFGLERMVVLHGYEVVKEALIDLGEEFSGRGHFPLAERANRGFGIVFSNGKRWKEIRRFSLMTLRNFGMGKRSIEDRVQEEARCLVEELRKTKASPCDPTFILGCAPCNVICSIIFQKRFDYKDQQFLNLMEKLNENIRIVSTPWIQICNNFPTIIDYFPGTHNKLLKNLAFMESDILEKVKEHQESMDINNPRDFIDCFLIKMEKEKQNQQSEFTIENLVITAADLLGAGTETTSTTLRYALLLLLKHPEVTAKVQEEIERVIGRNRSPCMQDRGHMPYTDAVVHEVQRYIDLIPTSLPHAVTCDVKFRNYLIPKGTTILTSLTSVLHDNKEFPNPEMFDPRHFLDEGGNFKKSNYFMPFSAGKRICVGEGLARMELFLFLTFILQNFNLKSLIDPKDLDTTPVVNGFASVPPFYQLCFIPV
sEH inh = blocks human soluble epoxide hydrolase activity | actives 0.34% (n = 91,000) | inhibition, % at 2 µM | recombinant human sEH enzymatic activity assay | P34913; in the data active = inhibition above about 80%
sEH act = activators of human soluble epoxide hydrolase. AID 717. purified human sEH enzymatic activity, activator screen. activation, % at 2 µM. actives 0.04% (n = 91,000). P34913; in the data active = activation above about 37%
CYP2C19 activ = cytochrome P450 2C19 (human) activation | recombinant CYP2C19, luciferin-H EGE luminescence; active compounds read high; 0 = fully inhibited enzyme, 1 = untreated enzyme | activation factor at 5 µM | 96,000 tested, under 10 active | P33261;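 active = activation factor of at least 2 at 5 µM in the primary screen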;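 note: 0 = wells with 2.5 mM tranylcypromine and 1 = vehicle-only wells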
CYP2C9 act = activators of human CYP2C9 | activation factor at 5 µM | recombinant CYP2C9, luciferin-H conversion, luminescence; active compounds read high; factor 1 = untreated enzyme, 0 = blocked | AID 1024 | actives 1.4% (n = 96,000);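 active = activation factor of 2 or more for CYP2C9 at a 5 µM dose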;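 note: 0 = sulfaphenazole-blocked wells and 1 = vehicle-only wells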
An asterisk follows results filed as active.

Results for COc1ccccc1OCCn1cc(C(=O)c2ccco2)c2ccccc21 ?
CYP2C9 inh: 84.4*; CYP2C19 inh: 24.7; sEH inh: -3.9; sEH act: 3.3; CYP2C19 activ: 0.8; CYP2C9 act: 0.2

How did COc1ccccc1NC(=O)CN(Cc1ccco1)C(=O)c1cccs1 do in these assays?
CYP2C9 inh: 27.1; CYP2C19 inh: 16.2; sEH inh: 2.9; sEH act: -4.8; CYP2C19 activ: 0.8; CYP2C9 act: 0.7

What do the screens show for `COC(=O)c1cc(OC)c(OC)cc1NC(=O)c1ccccc1`?
CYP2C9 inh: 17.2; CYP2C19 inh: 0.8; CYP2C19 activ: 1; CYP2C9 act: 0.8

What do the screens show for `Cc1ccc(C)c(N2CCN(C(=O)CN3C(=O)c4ccccc4C3=O)CC2)c1`?
CYP2C9 inh: 4.9; CYP2C19 inh: -10.4; sEH inh: 6.3; sEH act: -7.6; CYP2C19 activ: 1.1; CYP2C9 act: 1

How did O=C(C1CCCN(S(=O)(=O)c2cnc[nH]2)C1)N1CC(=O)N(CCc2ccccc2)C(=O)C1 (stereo unspecified) do in these assays?
CYP2C9 inh: 27.5; CYP2C19 inh: 12.5; sEH inh: 8.4; sEH act: -8.4; CYP2C19 activ: 0.9; CYP2C9 act: 0.7

What do the screens show for `CCOC(=O)C(C)Sc1nc(-c2ccco2)cc(C(F)(F)F)c1C#N` (stereo unspecified)?
CYP2C9 inh: 19.9; CYP2C19 inh: 7.4; sEH inh: -1.3; sEH act: -0.2; CYP2C19 activ: 0.9; CYP2C9 act: 0.8

What do the screens show for `COc1ccc(N=Cc2ccc[nH]2)cc1`?
CYP2C9 inh: -7.1; CYP2C19 inh: -3.3; sEH inh: 10.5; sEH act: -10.4; CYP2C19 activ: 1; CYP2C9 act: 1.1

How did Cn1ncc([N+](=O)[O-])c1C(=O)Nc1ccc(-c2nc3ccccc3[nH]2)cc1 do in these assays?
CYP2C9 inh: 40.7; CYP2C19 inh: 62.3*; sEH inh: 15.5; sEH act: -12.7; CYP2C19 activ: 0.4; CYP2C9 act: 0.6

How did CC1CN(CC(=O)Nc2cccc(C(=O)Nc3cccc(C(F)(F)F)c3)c2)CC(C)O1 (stereo unspecified) do in these assays?
CYP2C9 inh: 77.2*; CYP2C19 inh: 54.2*; sEH inh: 45.6; sEH act: -44.6; CYP2C19 activ: 0.5; CYP2C9 act: 0.2

How did O=C(O)c1ccccc1NCc1ccncc1 do in these assays?
CYP2C9 inh: 75.5*; CYP2C19 inh: 0.7; sEH inh: -1.0; sEH act: 0.0; CYP2C19 activ: 1; CYP2C9 act: 0.2

Results for COc1ccc(CN(CCN(C)C)Cc2ccccc2)c(OC)c1 ?
CYP2C9 inh: 23.4; CYP2C19 inh: 81.5*; sEH inh: -4.3; sEH act: 6.1; CYP2C19 activ: 0.2; CYP2C9 act: 0.8

How did CCOC(=O)CC(=O)CSC1=C(C#N)C(c2ccccc2OC)CC(=O)N1 (stereo unspecified) do in these assays?
CYP2C9 inh: 62.7*; CYP2C19 inh: 62.2*; CYP2C19 activ: 0.4; CYP2C9 act: 0.4

Results for CCCCN(C)CCNC(=O)c1ccc2c(c1)NC(=O)C(N1CCCCC1)S2 (stereo unspecified) ?
CYP2C9 inh: 5.0; CYP2C19 inh: -9.0; sEH inh: 33.3; sEH act: -35.1; CYP2C19 activ: 1.1; CYP2C9 act: 0.9

What do the screens show for `COCCN(Cc1cc2ccccc2[nH]c1=O)C(=O)c1ccccc1OC`?
CYP2C9 inh: -17.9; CYP2C19 inh: 7.2; CYP2C19 activ: 0.9; CYP2C9 act: 1.2

Results for CCCNC(=O)c1cccc(C(F)(F)F)c1 ?
CYP2C9 inh: -1.4; CYP2C19 inh: 10.1; sEH inh: 9.5; sEH act: -8.9; CYP2C19 activ: 0.9; CYP2C9 act: 1

How did Cc1ccc(C2C(C#N)=C(N)SC(N)=C2C#N)c(C)c1 do in these assays?
CYP2C9 inh: 30.9; CYP2C19 inh: 54.2*; CYP2C19 activ: 0.5; CYP2C9 act: 0.7

How did Cc1cc(C(=O)COC(=O)C2=NNC(=O)CC2)c(C)n1-c1ccc(OC(F)F)cc1 do in these assays?
CYP2C9 inh: 26.7; CYP2C19 inh: 30.3; sEH inh: -6.2; sEH act: 0.3; CYP2C19 activ: 0.7; CYP2C9 act: 0.7

How did COc1c(F)c(F)c(C(=O)O)c(Nc2ccccc2)c1F do in these assays?
CYP2C9 inh: -0.3; CYP2C19 inh: 14.3; sEH inh: -5.0; sEH act: 5.1; CYP2C19 activ: 0.9; CYP2C9 act: 1

How did Cc1[nH]c2c(ccc3ccccc32)c1C1C(CCN)C1(C)C (stereo unspecified) do in these assays?
CYP2C9 inh: 31.4; CYP2C19 inh: 12.6; sEH inh: -5.8; sEH act: 4.8; CYP2C19 activ: 0.9; CYP2C9 act: 0.7

What do the screens show for `O=c1c(C(c2ccccc2)c2c(O)sc3ccccc3c2=O)c(O)sc2ccccc12`?
CYP2C9 inh: 94.9*; CYP2C19 inh: 1.3; sEH inh: -7.3; sEH act: 6.5; CYP2C19 activ: 1; CYP2C9 act: 0.1

What do the screens show for `Cc1ccc(SCC(=O)Nc2cccc(-c3nnc(-c4ccco4)o3)c2)cc1`?
CYP2C9 inh: 91.2*; CYP2C19 inh: 22.7; sEH inh: 8.4; sEH act: -6.3; CYP2C19 activ: 0.8; CYP2C9 act: 0.1

How did C=C(C)Cn1c(SCC(=O)O)nc2c1c(=O)[nH]c(=O)n2C do in these assays?
CYP2C9 inh: -5.9; CYP2C19 inh: -10.4; sEH inh: 3.0; sEH act: -4.2; CYP2C19 activ: 1.1; CYP2C9 act: 1.1

Results for Cc1ccc(S(=O)(=O)CCC(=O)OCC(=O)Nc2ncc(Cl)cc2Cl)cc1 ?
CYP2C9 inh: -10.1; CYP2C19 inh: 9.4; sEH inh: 19.3; sEH act: -18.0; CYP2C19 activ: 0.9; CYP2C9 act: 1.1

Results for CCNc1nc(NC(C)CC)nc(Oc2ccc(=O)[nH]n2)n1 (stereo unspecified) ?
CYP2C9 inh: 4.3; CYP2C19 inh: 50.3*; sEH inh: 1.7; sEH act: -0.8; CYP2C19 activ: 0.5; CYP2C9 act: 1

What do the screens show for `CCOC(=O)N1CCC(NC(=O)c2ccc3c(c2)sc2nc(-c4ccc(OC)cc4)cn23)CC1`?
CYP2C9 inh: 14.3; CYP2C19 inh: 14.3; sEH inh: -1.6; sEH act: 1.9; CYP2C19 activ: 0.9; CYP2C9 act: 0.9

What do the screens show for `C#CCOC(=O)c1ccccc1C(=O)n1nnc2ccccc21`?
CYP2C9 inh: 66.1*; CYP2C19 inh: 88.0*; sEH inh: 4.0; sEH act: -4.5; CYP2C19 activ: 0.1; CYP2C9 act: 0.3

Results for Cc1ccc(C2C(C#N)=C(N)Oc3n[nH]c(C)c32)cc1 (stereo unspecified) ?
CYP2C9 inh: 9.2; CYP2C19 inh: 26.9; sEH inh: 3.7; sEH act: -2.1; CYP2C19 activ: 0.7; CYP2C9 act: 0.9

How did Cc1ccc(N(CC(=O)NCc2ccc(F)cc2)S(=O)(=O)c2cccs2)cc1 do in these assays?
CYP2C9 inh: 62.7*; CYP2C19 inh: 99.1*; sEH inh: -12.3; sEH act: 11.8; CYP2C19 activ: 0; CYP2C9 act: 0.4
